Experimental findings from PubChem BioAssay (NCATS) are described below.

Inconclusive results are not listed. Where a call stands in place of a potency, no number is given. Calls of active or inactive are those of the source. Unless noted, calls come from the whole dose curve.

The nature of experiment [1]: Validation screen for small molecules that induce DNA re-replication in SW480 colon adenocarcinoma cells (AID 504364; active = well fitted activation curve with a large enough effect). The settings on record: DNA re-replication phenotype (high-content imaging); series mostly up to 46.1 µM. The method, boiled down: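 SW480 cells seeded at 250 per well were exposed to compound or DMSO for 48 hr at 37 C, 5% CO2, then stained with Hoechst for 40 min. DNA content per nucleus was imaged (405 nm ex, 500-530 nm em).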

In experiment [2] the target is Estrogen receptor (Homo sapiens) (UniProt P03372). In words: qHTS assay for small molecule agonists of estrogen receptor alpha signaling (AID 588514). Note: nearly all actives have a fitted effect of over 70% in size. The settings on record: ER-alpha-UAS-bla HEK293, beta-lactamase ratio, 18 h, percent of full estradiol response, vehicle zero; series mostly up to 76.8 µM. The method, boiled down:
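ER-alpha-UAS-bla GripTite HEK 293 cells in medium with 2% charcoal/dextran-treated FBS were treated with compound titrations at 37 C for 18 hrs; beta-lactamase reporter read by CCF4 fluorescence after 2 hrs at RT.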
For orientation: In qHTS, concentration-response curves come from the screen itself.

Experiment [3] addresses Androgen receptor (Homo sapiens) (UniProt P10275). The experiment can be described thus: qHTS assay for small molecule antagonists of androgen receptor signaling (AID 588516; active = well fitted curve in the direction sought with a large enough effect in the signal ratio, with a control signal flat, not every such curve was filed as active; the % refers to the signal ratio; note: potency is the fitted concentration of half-maximal effect). The settings on record: AR-UAS-bla HEK293, beta-lactamase ratio, antagonist mode, 16 h. The method, boiled down: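 Antagonist-mode qHTS: inhibition of R1881 (10 nM)-driven beta-lactamase expression in GripTite HEK 293 cells is measured after 16 h; values are Hill-derived IC50s normalized between R1881 and DMSO wells.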

Experiment [4] in a line: qHTS assay for small molecule antagonists of peroxisome proliferator-activated receptor delta signaling (AID 588535; active = well fitted inhibition curve with a large enough effect in the signal ratio, with a control signal flat, not every such curve was filed as active; the % refers to the signal ratio;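 for max response: cells co-treated with a PPAR-delta agonist as stimulator during compound exposure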). Conditions: HEK293T PPARd-UAS-bla, beta-lactamase FRET ratio, 18 h; 460 nm channel. A digest of the protocol:
(§1)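 GeneBLAzer PPAR-delta-UAS-bla HEK293T cells in medium with 2% charcoal/dextran FBS were preincubated 5 hrs at 37 C, then given compounds, incubated 18 hrs at 37 C, and read by CCF4 beta-lactamase fluorescence; IC50 from Hill fits.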

Experiment [5] concerns the target Peroxisome proliferator-activated receptor delta (Homo sapiens) (UniProt Q03181). The description is as above. The settings on record: HEK293T PPARd-UAS-bla, beta-lactamase FRET ratio, 18 h; series mostly up to 76.7 µM. The method, boiled down: as §1
In experiment [6] the target is Peroxisome proliferator-activated receptor gamma (Homo sapiens) (UniProt P37231). In words: qHTS assay for small molecule antagonists of peroxisome proliferator-activated receptor gamma signaling (AID 588537; active = well fitted inhibition curve with a large enough effect in the signal ratio, with a control signal flat, not every such curve was filed as active; the % refers to the signal ratio;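 note: reporter cells co-stimulated with 50 nM rosiglitazone agonist during compound treatment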). The settings on record: HEK293 PPARg-UAS-bla, beta-lactamase ratio, antagonist mode; series mostly up to 76.8 µM. The method, boiled down: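 PPAR-gamma-UAS-bla HEK293 cells (3000/well, 1% charcoal/dextran-stripped FBS) were preincubated 6-6.5 h at 37 C, given titrated compounds, then stimulated with 50 nM rosiglitazone for 16 h. Beta-lactamase activity was read with CCF4 dye; IC50 came from Hill fits.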
Sequence of Peroxisome proliferator-activated receptor gamma (Homo sapiens) (P37231 whole entry, looked up): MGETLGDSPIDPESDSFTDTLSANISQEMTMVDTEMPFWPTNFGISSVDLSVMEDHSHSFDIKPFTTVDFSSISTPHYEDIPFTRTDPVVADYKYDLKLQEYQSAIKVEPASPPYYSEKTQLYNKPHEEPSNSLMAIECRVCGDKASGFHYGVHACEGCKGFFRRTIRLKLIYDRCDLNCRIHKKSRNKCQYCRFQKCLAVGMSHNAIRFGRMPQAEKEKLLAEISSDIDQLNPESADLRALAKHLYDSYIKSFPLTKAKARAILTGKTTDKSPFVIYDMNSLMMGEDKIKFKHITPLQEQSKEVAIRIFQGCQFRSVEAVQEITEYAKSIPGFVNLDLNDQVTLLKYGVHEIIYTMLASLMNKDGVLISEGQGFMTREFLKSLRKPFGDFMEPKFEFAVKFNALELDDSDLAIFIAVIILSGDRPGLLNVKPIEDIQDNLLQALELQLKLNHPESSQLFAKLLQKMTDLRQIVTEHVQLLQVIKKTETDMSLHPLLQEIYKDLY

Sequence of Estrogen receptor (Homo sapiens) (P03372 whole entry, looked up): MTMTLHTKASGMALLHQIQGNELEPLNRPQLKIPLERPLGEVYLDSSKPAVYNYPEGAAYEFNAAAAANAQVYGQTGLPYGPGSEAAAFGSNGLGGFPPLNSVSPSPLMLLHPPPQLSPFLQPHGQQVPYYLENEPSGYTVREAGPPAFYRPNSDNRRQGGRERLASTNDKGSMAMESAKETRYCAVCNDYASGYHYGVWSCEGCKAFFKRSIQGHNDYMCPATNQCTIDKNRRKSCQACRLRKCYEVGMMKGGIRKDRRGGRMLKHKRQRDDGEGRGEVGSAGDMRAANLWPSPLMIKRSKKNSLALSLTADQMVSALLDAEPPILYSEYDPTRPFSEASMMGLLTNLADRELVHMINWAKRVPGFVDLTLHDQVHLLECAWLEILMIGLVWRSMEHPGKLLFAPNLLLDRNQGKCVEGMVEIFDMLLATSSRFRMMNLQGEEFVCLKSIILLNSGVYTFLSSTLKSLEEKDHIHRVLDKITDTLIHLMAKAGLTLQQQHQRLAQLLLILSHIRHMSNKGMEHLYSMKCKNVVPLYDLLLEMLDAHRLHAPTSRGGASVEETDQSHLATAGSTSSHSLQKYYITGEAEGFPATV
Sequence of Peroxisome proliferator-activated receptor delta (Homo sapiens) (Q03181 whole entry, looked up): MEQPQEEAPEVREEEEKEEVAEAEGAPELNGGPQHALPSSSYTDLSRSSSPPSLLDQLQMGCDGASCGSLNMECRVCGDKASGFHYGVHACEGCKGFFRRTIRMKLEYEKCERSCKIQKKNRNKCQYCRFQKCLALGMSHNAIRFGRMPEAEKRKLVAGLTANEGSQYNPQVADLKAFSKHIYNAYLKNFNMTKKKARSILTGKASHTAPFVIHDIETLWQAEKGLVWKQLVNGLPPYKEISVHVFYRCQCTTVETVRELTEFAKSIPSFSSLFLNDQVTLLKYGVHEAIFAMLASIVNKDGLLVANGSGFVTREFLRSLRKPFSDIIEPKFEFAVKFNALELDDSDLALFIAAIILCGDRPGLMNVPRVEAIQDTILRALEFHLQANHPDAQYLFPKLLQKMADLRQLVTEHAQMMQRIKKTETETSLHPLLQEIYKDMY
Sequence of Androgen receptor (Homo sapiens) (P10275 whole entry, looked up): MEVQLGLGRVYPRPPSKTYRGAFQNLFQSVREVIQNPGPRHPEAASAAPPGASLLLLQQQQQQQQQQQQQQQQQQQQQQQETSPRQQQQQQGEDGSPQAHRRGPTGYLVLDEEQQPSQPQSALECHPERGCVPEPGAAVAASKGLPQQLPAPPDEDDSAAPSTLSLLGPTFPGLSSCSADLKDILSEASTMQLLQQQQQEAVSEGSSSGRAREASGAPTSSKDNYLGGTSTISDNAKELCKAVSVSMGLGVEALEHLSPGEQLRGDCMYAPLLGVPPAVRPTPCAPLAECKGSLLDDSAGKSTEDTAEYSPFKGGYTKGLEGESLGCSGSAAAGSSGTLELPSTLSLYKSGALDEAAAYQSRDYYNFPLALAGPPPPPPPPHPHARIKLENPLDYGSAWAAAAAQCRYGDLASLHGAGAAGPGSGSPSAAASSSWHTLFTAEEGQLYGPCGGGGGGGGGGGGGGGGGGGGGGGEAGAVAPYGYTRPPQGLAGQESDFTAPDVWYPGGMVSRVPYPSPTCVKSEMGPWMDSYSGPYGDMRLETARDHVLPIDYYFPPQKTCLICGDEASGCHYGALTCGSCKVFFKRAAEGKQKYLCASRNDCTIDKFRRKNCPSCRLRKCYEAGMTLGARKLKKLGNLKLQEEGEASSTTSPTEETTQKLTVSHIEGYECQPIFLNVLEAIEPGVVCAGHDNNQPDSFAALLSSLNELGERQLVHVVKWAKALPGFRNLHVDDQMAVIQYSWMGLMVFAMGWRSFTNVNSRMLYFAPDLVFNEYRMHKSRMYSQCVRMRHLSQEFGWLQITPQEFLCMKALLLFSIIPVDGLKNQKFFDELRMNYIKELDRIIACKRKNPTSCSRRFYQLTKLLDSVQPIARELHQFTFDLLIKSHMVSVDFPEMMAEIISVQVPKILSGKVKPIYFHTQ

For the molecule `N=c1ccn2c(n1)O[C@H]1[C@@H](O)[C@@H](CO)O[C@H]12`, the outcome in experiment [1] was inactive.
Turning to `CC(C=CC1=C(C)CCCC1(C)C)=CC=CC(C)=CC(=O)Nc1ccc(O)cc1`, in experiment [2], the outcome was inactive. In experiment [3], the Potency was 35.5 µM (active).
Take `OC[C@@H](O)[C@@H](O)[C@H](O)[C@@H](O)CO`: the outcome in experiment [2] was inactive.
As for `Cc1cc(O)c2c(c1)C(=O)c1cccc(O)c1C2=O`, the max response in experiment [4] is -38.7%. In addition, the result in experiment [5] and in experiment [6] was inactive.
With `C[C@]12CC[C@@H]3c4ccc(O)cc4CC[C@H]3[C@H]1CC[C@H]2O`, the max response in experiment [4] was -15.7%. Moreover, in experiment [5], the result was inactive.
In the case of `O=C1c2cccc(O)c2C(=O)c2c(O)cc(CO)cc21`, the outcome in experiment [6] was inactive.
